# Activity calls are given as the source filed them. The rule behind the calls is not given here.
# Target: Pantothenate synthetase (Mycobacterium tuberculosis (strain ATCC 25618 / H37Rv)) (UniProt P9WIL5)
# Experiment: Coupled enzyme confirmation of inhibitors against recombinant Mtb PanC (AID 375);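 note: 0% = full reaction with vehicle and 100% = no enzyme background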
# Conditions: coupled enzyme assay; at 10 µM, active compounds read high
# Sequence of Pantothenate synthetase (Mycobacterium tuberculosis (strain ATCC 25618 / H37Rv)) (P9WIL5 whole entry, looked up): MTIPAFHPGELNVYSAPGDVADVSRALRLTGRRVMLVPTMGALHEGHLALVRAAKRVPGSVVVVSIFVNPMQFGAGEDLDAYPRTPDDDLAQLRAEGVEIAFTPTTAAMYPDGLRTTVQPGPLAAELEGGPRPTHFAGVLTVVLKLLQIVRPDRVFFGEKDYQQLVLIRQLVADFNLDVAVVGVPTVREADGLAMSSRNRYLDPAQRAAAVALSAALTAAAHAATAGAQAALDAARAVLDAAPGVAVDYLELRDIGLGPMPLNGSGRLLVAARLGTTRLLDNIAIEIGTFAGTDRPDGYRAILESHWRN
row,SMILES,inhibition
1,Cc1c(NC(=O)c2ccc(CN3CCc4ccccc4C3)cc2)c(=O)n(-c2ccccc2)n1C,0% (inactive)
2,CCN(CC)c1ncc(C)c(=O)[nH]1,1% (inactive)
3,CC(=O)Nc1ccc(S(=O)(=O)N2CCN(c3cc(C)nc4ccccc34)CC2)cc1,5% (inactive)
4,N#CC1(c2ccccc2)CCC(=NO)CC1 (stereo not given),0% (inactive)
5,O=C(NC1=NCCS1)c1ccc2c(c1)C(=O)N(Cc1ccco1)C2=O,0% (inactive)
6,Cc1c(NC(=O)Cn2nc(C(=O)O)c3ccccc3c2=O)c(=O)n(-c2ccccc2)n1C,0% (inactive)
7,CCOC(=O)C(C)(C)Sc1nc2c(cnn2-c2ccc(Cl)cc2)c(=O)[nH]1,0% (inactive)
8,CCCSc1nnc(N2C(=O)CC(c3ccsc3)C3=C2CCCC3=O)s1 (stereo not given),0% (inactive)
9,O=C(NCc1cccnc1)c1ccc(=O)oc1,3% (inactive)
10,COC(=O)c1oc2ccc(Br)cc2c1NC(=O)CN1CCN(C)CC1,5% (inactive)
11,O=C(CSc1nnnn1C1CCCC1)N1CCN(C(=O)c2ccco2)CC1,0% (inactive)
12,O=C(O)c1cnn2c1NC(c1ccc(F)cc1)CC2C(F)(F)F (stereo not given),2% (inactive)
13,CCc1ccc(CCC(=O)Nc2ccc(C)c(C)c2)o1,4% (inactive)
14,Cc1cccc(N(CC(=O)N2CCCC2)S(=O)(=O)c2ccccc2)c1C,0% (inactive)
15,O=C1NC(=O)C(CC(=O)N(c2ccccc2)C2(C(=O)NC3CCCC3)CCCCC2)N1 (stereo not given),2% (inactive)
16,Cc1nn(-c2ccccc2)c2c1C(=O)NC(=O)C(C)(C)C2,0% (inactive)
17,COc1ccc(C2CC(=O)C(C=NCCN3CCOCC3)=C(O)C2)cc1 (stereo not given),0% (inactive)
18,CC1(C)CC(=O)C=C(NCc2ccncc2)C1,0% (inactive)
19,COc1ccc(Br)cc1S(=O)(=O)N1CCOCC1,0% (inactive)
20,CCCOc1ccc(NC2=CC(=O)CC(C)(C)C2)cc1,0% (inactive)

row,SMILES,inhibition
1,S=c1[nH]c2ccc(Cl)cc2[nH]1,9% (inactive)
2,CC(NS(=O)(=O)c1ccccc1)C(c1cccs1)N1CCN(C)CC1 (stereo not given),4% (inactive)
3,COC(=O)[C@H](C)NC(=O)NCc1ccc(F)cc1,1% (inactive)
4,CCOC(=O)c1ccc(N2C(=O)CC(NC3CCN(C(=O)c4ccc(F)cc4)CC3)C2=O)cc1 (stereo not given),1% (inactive)
5,Cc1cccc(N2CCN(C(=O)c3ccc(NS(=O)(=O)c4c(C)noc4C)cc3)CC2)c1C,0% (inactive)
6,COc1ccc(C(=O)N2CCN(C3CCCCC3)CC2)c(OC)c1,0% (inactive)
7,CC(=O)c1cccc(-n2nnnc2SCC(=O)N2CCCC2)c1,5% (inactive)
8,CCN1C(=O)c2cccc3c(NC(=O)c4ccc5c(c4)OCCO5)ccc1c23,0% (inactive)
9,COc1cccc(CN=CC2=C(O)CC(C)(C)CC2=O)c1OC,0% (inactive)
10,COc1ccc(C2C=C(c3ccccc3)Nc3ncnn32)cc1 (stereo not given),4% (inactive)
11,Cc1ccc(S(=O)(=O)NC(C)C(=O)Nc2ccc(C(N)=O)cc2)cc1 (stereo not given),0% (inactive)
12,O=C(CNCC1CCCO1)Nc1ccccc1-n1cccc1 (stereo not given),2% (inactive)
13,Cc1ccc(-c2cc(C(=O)N3CCCC3)no2)cc1,0% (inactive)
14,CN(C)C=Nc1nonc1N,10% (inactive)
15,CS(=O)(=O)N(Cc1ccco1)CC(O)Cn1c2ccccc2c2ccccc21 (stereo not given),0% (inactive)
16,COc1ccc(C2(C(=O)N3CCCC3)CCOCC2)cc1OC,6% (inactive)
17,CCCS(=O)(=O)N1CCCC(C(=O)NC(C)c2ccc3c(c2)OCCO3)C1 (stereo not given),3% (inactive)
18,COc1ccc2cc(C(c3nnnn3C3CCCCC3)N3CCCCCC3)c3nnnn3c2c1 (stereo not given),3% (inactive)
19,COC(=O)CSc1nc2nc(C)cc(C)n2n1,7% (inactive)
20,Cc1nc(NCc2ccc3c(c2)OCO3)c2oc3ccccc3c2n1,1% (inactive)

# From PubChem BioAssay
